This passage reports relative viability results from the supplement of paper PMC6279402.

Structures can show the parent of a compound that is named as a salt. ± gives the standard deviation of the averaged measurements.

The subject of the first experiment is A549. Kind of experiment: relative viability (normalised to negative control = 1, bortezomib = 0) (fraction); higher = less cytotoxic. The following applies: inflammatory serum-free RHB-A with cytokines + LPS; 5 d + 24 h CellTiter-Blue; compound 30 nM; GSK126 pretreatment: 5 uM GSK126. (Resazurin is reduced to fluorescent resorufin, in cell work by metabolically active cells.)
As to `COc1cc2c(Nc3ccc(NC(=O)c4ccccc4)cc3)ncnc2cc1OCCCN1CCOCC1`, the relative viability amounted to 1.04 ± 0.053.
Still for that read-out and setting: the result for `NC1(c2ccc(-c3nc4ccn5c(=O)[nH]nc5c4cc3-c3ccccc3)cc2)CCC1` reads 0.679 ± 0.074; that for `C[C@@H](Oc1cc(-n2cnc3ccc(CN4CCN(C)CC4)cc32)sc1C(N)=O)c1ccccc1C(F)(F)F`, 0.481 ± 0.028.
The same measure, in the same setting: the result for `Cc1ccc(NC(=O)c2cccc(N(C)C)c2)cc1NC(=O)c1ccc(O)cc1` reads 0.965 ± 0.086; that for `COc1cccc2c1C(=O)c1c(O)c3c(c(O)c1C2=O)C[C@@](O)(C(=O)CO)C[C@@H]3O[C@H]1C[C@H](N)[C@H](O)[C@H](C)O1` [Doxorubicin hydrochloride; 4'-Epiadriamycin; Doxorubicin HCl], 0.967 ± 0.022.

Still in this experiment, the particulars now being: inflammatory serum-free RHB-A with cytokines + LPS; 5 d + 24 h CellTiter-Blue; compound 30 nM; GSK126 pretreatment: none (vehicle).
Regarding `Cc1c2oc3c(C)ccc(C(=O)N[C@@H]4C(=O)N[C@H](C(C)C)C(=O)N5CCC[C@H]5C(=O)N(C)CC(=O)N(C)[C@@H](C(C)C)C(=O)O[C@@H]4C)c3nc-2c(C(=O)N[C@@H]2C(=O)N[C@H](C(C)C)C(=O)N3CCC[C@H]3C(=O)N(C)CC(=O)N(C)[C@@H](C(C)C)C(=O)O[C@@H]2C)c(N)c1=O` [Dactinomycin], the relative viability was 0.00574 ± 0.0057.
On the same count and under the same terms, the result for `N#C/C(=C/c1ccc(O)c(O)c1)C(=O)NCc1ccccc1` [AG-490; Tyrphostin AG 490] reads 0.861 ± 0.1; that for `C[C@@H](CN1CC(=O)NC(=O)C1)N1CC(=O)NC(=O)C1` [Dexrazoxone; Dexrazoxane], 0.832 ± 0.093; that for `CC(C)(C)Cn1c(N)nc2ccc(-c3[nH]c(C(C)(C)C)nc3-c3ccc(F)cc3)nc21`, 0.933 ± 0.21.
The same measure, in the same setting: the result for `CNC(=O)c1cc(Oc2ccc(NC(=O)Nc3ccc(Cl)c(C(F)(F)F)c3)c(F)c2)ccn1` [Regorafenib; BAY 73-4506(Regorafenib)] reads 0.892 ± 0.016; that for `Cc1ccc(NC(=O)c2ccc(CN3CCN(C)CC3)cc2)cc1Nc1nccc(-c2cccnc2)n1`, 0.867 ± 0.096.
Still for that read-out and setting: the result for `Nc1nccc(Oc2ccc(NC(=O)c3c[nH]cc(-c4ccc(F)cc4)c3=O)cc2F)c1Cl` reads 0.882 ± 0.16.
Turning to `Cc1cccc(-c2[nH]c(C(C)(C)C)nc2-c2ccc3nccnc3c2)n1`, the relative viability came to 0.828 ± 0.086.
Same read-out and setting: the result for `NC(N)=NC(N)=NCCc1ccccc1` [Phenformin hydrochloride] reads 0.864 ± 0.068; that for `O=c1c(O)c(-c2ccc(O)c(O)c2)oc2cc(O)cc(O)c12` [QUERCETIN; Quercetin(Sophoretin); Quercetin dihydrate], 0.911 ± 0.052.
The same measure, in the same setting: the result for `CC(C)CC(=O)Nc1n[nH]c2c1CN(C(=O)C1CCN(C)CC1)C2(C)C` reads 0.829 ± 0.069.
On the same count and under the same terms, the result for `Nc1nc(Nc2ccc(S(N)(=O)=O)cc2)nn1C(=O)c1c(F)cccc1F` reads 0.927 ± 0.15; that for `CS(=O)(=O)c1ccc(C(=O)Nc2ccc(Cl)c(-c3ccccn3)c2)c(Cl)c1` [Vismodegib], 0.952 ± 0.12; that for `COc1cc([C@@H]2c3cc4c(cc3[C@@H](O[C@@H]3O[C@@H]5CO[C@@H](C)O[C@H]5[C@H](O)[C@H]3O)[C@H]3COC(=O)[C@H]23)OCO4)cc(OC)c1O` [Etoposide], 0.935 ± 0.037.
Consider `O=C(NC[C@H](O)CO)c1ccncc1Nc1ccc(I)cc1F`, for which the relative viability amounted to 0.352 ± 0.0078.
The same measure, in the same setting: to `O=C1NC(=O)/C(=C/c2ccc(-c3ccc(F)cc3O)o2)S1` belongs 0.857 ± 0.062; to `CNC(=O)Nc1ccc(-c2nc(N3CC4CCC(C3)O4)c3cnn(C4CCC5(CC4)OCCO5)c3n2)cc1`, 0.432 ± 0.012.
Turning to `CC(=O)O[C@H]1C(=O)[C@@]2(C)[C@H]([C@H](OC(=O)c3ccccc3)[C@]3(O)C[C@H](OC(=O)[C@H](O)[C@@H](NC(=O)c4ccccc4)c4ccccc4)C(C)=C1C3(C)C)[C@]1(OC(C)=O)CO[C@@H]1C[C@@H]2O` [Paclitaxel; Taxol], the relative viability was 0.242 ± 0.009.
The same measure, in the same setting: to `CS(=O)(=O)CCNCc1ccc(-c2ccc3ncnc(Nc4ccc(OCc5cccc(F)c5)c(Cl)c4)c3c2)o1` [Lapatinib ditosylate; Lapatinib; Lapatinib Ditosylate] belongs 0.826 ± 0.083; to `CC[C@H](Nc1ncnc2nc[nH]c12)c1nc2cccc(F)c2c(=O)n1-c1ccccc1`, 0.876 ± 0.1.
Still for that read-out and setting: the result for `COc1cccc(-c2cc(=O)c3ccccc3o2)c1N` reads 0.794 ± 0.057; that for `CN(C)/N=N/c1[nH]cnc1C(N)=O` [Dacarbazine], 0.992 ± 0.11.
As for `O=NN(CCCl)C(=O)NC1CCCCC1` [Lomustine, CCNU; Lomustine], the relative viability came out at 0.973 ± 0.15.
On the same count and under the same terms, the result for `Cc1c(NC(=O)OC[C@@H]2COCCN2)cn2ncnc(Nc3ccc4c(cnn4Cc4cccc(F)c4)c3)c12` reads 0.802 ± 0.081; that for `CCCNC(=O)Nc1ccc(Oc2ncnc3cc(OC)c(OC)cc23)cc1Cl`, 0.752 ± 0.01.
As for `Cc1cc(Nc2cc(N3CCN(C)CC3)nc(Sc3ccc(NC(=O)C4CC4)cc3)n2)n[nH]1`, the relative viability was found to be 0.717 ± 0.062.
`c1cncc(CN2CCC(n3ncc4c(N5CCOCC5)nc(-c5ccc6[nH]ccc6c5)nc43)CC2)c1`: the relative viability turned out to be 0.896 ± 0.11.
Still for that read-out and setting: to `N#Cc1ccc(C(c2ccc(C#N)cc2)n2cncn2)cc1` [Letrozole] belongs 0.7993 ± 0.0055; to `CC(=O)Nc1cccc(-n2c(=O)n(C3CC3)c(=O)c3c(Nc4ccc(I)cc4F)n(C)c(=O)c(C)c32)c1`, 0.171 ± 0.011; to `Cc1csc(-c2nnc(Nc3ccc(Oc4ncccc4-c4ccnc(N)n4)cc3)c3ccccc23)c1`, 0.593 ± 0.11.
Same read-out and setting: to `Clc1ccc(Nc2nnc(Cc3ccncc3)c3ccccc23)cc1` [Vatalanib] belongs 0.791 ± 0.044; to `Cc1ncc(-c2ccnc(Nc3ccc(S(C)(=O)=O)cc3)n2)n1C(C)C`, 0.854 ± 0.011.
Still for that read-out and setting: the result for `COc1cc2c(Nc3ccc(NC(=O)c4ccccc4)cc3)ncnc2cc1OCCCN1CCOCC1` reads 0.992 ± 0.1; that for `NC1(c2ccc(-c3nc4ccn5c(=O)[nH]nc5c4cc3-c3ccccc3)cc2)CCC1`, 0.691 ± 0.063; that for `C[C@@H](Oc1cc(-n2cnc3ccc(CN4CCN(C)CC4)cc32)sc1C(N)=O)c1ccccc1C(F)(F)F`, 0.326 ± 0.05.
With `Cc1ccc(NC(=O)c2cccc(N(C)C)c2)cc1NC(=O)c1ccc(O)cc1`, the relative viability was found to be 1.02 ± 0.11.
With `COc1cccc2c1C(=O)c1c(O)c3c(c(O)c1C2=O)C[C@@](O)(C(=O)CO)C[C@@H]3O[C@H]1C[C@H](N)[C@H](O)[C@H](C)O1` [Doxorubicin hydrochloride; 4'-Epiadriamycin; Doxorubicin HCl], the relative viability turned out to be 0.9737 ± 0.0065.
